# Laboratory results as given in PubChem BioAssay AID2253 (Southern Research Specialized Biocontainment Screening …, 2010).
# About 1,300 (59%) of roughly 2,200 compounds were called active. The set was probably picked from earlier hits. Only a sample is shown. Results with a measured potency or affinity are listed apart. A number with no mark means an inactive call. The rule behind the calls is not given here.
# Experiment: THP-1 cell cytotoxicity, dose response, cytotoxicity control for Salmonella PhoP regulon inhibitors, S. typhimurium screen hits (AID 2253)
# Details: THP-1 viability, CellTiter-Glo luminescence, 72 h; series mostly up to 50 µM; viability: at the top concentration
row,Structure (SMILES),viability
1,CCCCCOc1ccc(NC(=O)C(=O)NCCC2=CCCCC2)cc1,103%
2,O=C(CSc1nncs1)Nc1ccc2c(c1)OCCO2,84.8%
3,CC(O)CNc1cc(N)c([N+](=O)[O-])cc1[N+](=O)[O-] (stereo not drawn),85.4%
4,CCNC(=O)COC(=O)CCC(=O)c1cccs1,91.3%
5,COCCNS(=O)(=O)c1cccn1-c1ncc(C(F)(F)F)cc1Cl,85.5%
6,Cc1cc(C)cc(-n2nc(C)cc2N)c1,86.2%
7,Cc1cccc(NC(=O)CCC(=O)OCc2ccc(Br)cc2)c1,97.5%
8,CCOC(=O)CN1C(=O)C(C)(C)Oc2ccc(C(=O)Nc3ccccc3OC)cc21,84.7%
9,O=C(O)C1CCC(N2C(=O)C3CCCCC3C2=O)CC1 (stereo not drawn),91.5%
10,COC(=O)c1ccc(CSc2nnnn2-c2ccccc2)o1,84.5%
11,Cc1ccccc1-n1nc(-c2ccc(N)cc2)cc1N,102%
12,CC(=O)c1cccc(NC(=O)Nc2cccs2)c1,80.3%
13,Cc1cc(CNC(=O)Nc2ccc3c(c2)OCO3)nn1C,92.9%
14,CC(=O)c1cccc(NC(=O)Nc2cc3sccc3n2C)c1,107%
15,CN(C)C(CNC(=O)Nc1cccc(Cl)c1)c1cccnc1 (stereo not drawn),102%
16,O=C(CSCc1ccccc1)Nc1ccc2c(c1)OCO2,93.8%
17,O=C(NCc1ccccn1)Nc1cccc(Cl)c1,88.9%
18,Cc1ccccc1CS(=O)(=O)c1snnc1C,96.2%
19,CCOC(=O)c1cnc2ccccc2c1Nc1ccc2c(c1)OCCO2,86.5%
20,CCOC(=O)c1cnc2ccc(OC)cc2c1Nc1ccc2c(c1)OCCO2,83.7%
21,Cc1cc(Nc2ccccc2F)n2ncnc2n1,88.2%
22,N/C(=N\OC(=O)Nc1ccc(Cl)cc1)c1ncc(C(F)(F)F)cc1Cl,80.3%
23,Cc1nn(-c2ncc(C(F)(F)F)cc2Cl)c(=O)n1-c1cccc(Cl)c1,85.9%
24,CCCCNC(=O)OC1CCS(=O)(=O)C1 (stereo not drawn),95.9%

row,Structure (SMILES),viability
1,Cc1ccc2nc(-c3ccc(Br)o3)oc(=O)c2c1,82.7%
2,COC(=O)C1=C(C)N(C)C(=O)/C1=C\c1ccco1,85%
3,C=CC1=C(C(=O)O)N2C(=O)[C@@H](NC(=O)/C(=N\O)c3csc(N)n3)[C@H]2SC1 (stereo in doubt),94.7%
4,O=C1CC(SCc2nc3ccccc3[nH]2)C(=O)N1c1ccc(Cl)cc1 (stereo not drawn),96.6%
5,O=C(NC1CCCCC1)C(c1ccncc1)N(CC1CCCO1)C(=O)C(F)(F)F (stereo not drawn),93.5%
6,O=C(Nc1ccc(Cl)cc1)N1CC=CCC1,90.5%
7,Cn1cccc1CC(=O)NNC(=S)Nc1ccc(Cl)cc1,113%
8,CCC(CC)c1nnc(NC(=O)Oc2ccccc2)s1,84%
9,CCN(CC(=O)N1CCN(Cc2ccccc2)CC1)S(=O)(=O)c1ccc(F)cc1,85.8%
10,S=C(Nc1ccc2snnc2c1)N1CCN(c2ccccn2)CC1,96.9%
11,Cc1ccccc1NC(=O)Nc1cccs1,92.4%
12,CCN(CC)CCN(Cc1cc2cc3c(cc2[nH]c1=O)OCCO3)C(=O)NC1CCCCC1,89.8%
13,COc1ccccc1NC(=S)NC(=O)C(C)(C)C,102%
14,Nc1ccc2c(c1)C(=O)N(CC1CCCO1)C2=O (stereo not drawn),96.7%
15,Nc1ccc2oc3ccccc3c2c1,108%
16,CCOC(=O)c1cn(CC)c2cc(N3CCOCC3)c(F)cc2c1=O,87.9% [at 25 µM]
17,CCCc1cc(N2CCN(c3ccccn3)CC2)n2nc(C)c(-c3ccccc3)c2n1,100%
18,CCCN(CCC)CCCNS(=O)(=O)c1ccc2c(c1)oc(=O)n2C,87.8%
19,O=C(O)CCc1nn2c3ccccc3n(CC(=O)c3ccccc3)c2nc1=O,94.2%
20,COC(=O)Cn1c(C)nc2ccccc21,101%
21,CSc1nsc(SCC(=O)Nc2ccc(C(C)=O)cc2)n1,92%
22,CCCc1nc2c(o1)CC(CC(C)SCC)CC2=O (stereo not drawn),99%
23,Cc1cc(Oc2ccc(-c3nnc(-c4ccccc4)o3)cc2[N+](=O)[O-])ccc1Cl,97%
24,C=CCOc1ccc(Br)cc1/C=N/O,89.5%

row,Structure (SMILES),viability
1,CCOC(=O)CCCNC(=O)COC(=O)CCC(=O)c1ccc(F)cc1,96%
2,COc1ccccc1N1CCN(C/C(O)=C(\C#N)c2nc(-c3ccccc3)cs2)CC1,113%
3,Cc1cc(C)nc(NC(=O)Cc2cccs2)n1,104%
4,Cc1oc(CC(C)C)c(CN2CCCC2)c1C(=O)O,87.2%
5,O=C(O)C1(P(=O)(c2ccccc2)c2ccccc2)CCC1,93.6%
6,O=C(O)CCc1nnc2n(Cc3ccc(F)cc3)c(=O)c3ccccc3n12,94.4%
7,CC1Cc2ccccc2N1C(=O)COC(=O)c1ccc(S(=O)(=O)N(C)C)cc1 (stereo not drawn),95.1%
8,CCSc1nc(C2CC2)cc(-c2cccs2)c1C#N,99.5%
9,Cc1ccc(-n2nc(-c3ccc(N)cc3)cc2N)cc1,100%
10,O=c1cc(O)nc(SCc2ccccc2Cl)[nH]1,92.7%
11,O=C(O)CCS(=O)(=O)c1ccc(-c2ccccc2)cc1,97.2%
12,Cc1c(Cl)cccc1NC(=O)CSCC(N)=O,97.7%
13,O=C(NC(NC(=S)Nc1ccc(Cl)cc1)C(Cl)(Cl)Cl)c1ccco1 (stereo not drawn),95.5%
14,CCC(C)NC(=O)c1cn(CC)c2cc(N3CCN(C)CC3)c(F)cc2c1=O (stereo not drawn),83.6%
15,NC(=O)C1(NC(=O)[C@@H]2CC3(CC(c4cccc(NC(=O)[C@@H]5CCC(=O)N5)c4)=NO3)CN2C(=O)Cc2ccc(Cl)cc2)CC1 (stereo partly drawn),91.9%
16,COCCNC(=O)c1ccc(C(=O)NCCOC)s1,114%
17,CCn1cc(C(=O)OCC(=O)Nc2ccc(S(=O)(=O)N3CCCC3)cc2)c(=O)c2ccc(C)nc21,97.5%
18,CCOC(=O)N1CCN(C(=O)c2ccc(NC(=O)c3ccc(C)cc3)cc2)CC1,86.7%
19,O=C(OCC(=O)c1ccc(S(=O)(=O)N2CCCC2)cc1)C1=COCCO1,103%
20,COc1cc(S(=O)(=O)N2CCCCC2)ccc1NC=O,110%
21,Cc1nnc(SC(C)C(=O)Nc2ccc(S(=O)(=O)N3CCCCCC3)cc2)s1 (stereo not drawn),83.6%
22,O=C(CCC(=O)c1cccs1)OCC(=O)N1CCN(S(=O)(=O)c2ccccc2)CC1,94%
23,Cc1cc(C)c2c(=O)[nH]c(SCC(=O)Nc3ccc(N(C)C)cc3)nc2n1,94.1%
24,Cc1cccc(C(=O)O/N=C2\CCSc3ccc(C)cc32)c1,82%

row,Structure (SMILES),viability
1,CC1(C)CC(=O)C(C=Nc2ccc(Cl)cn2)=C(O)C1,116%
2,CN1CCN(c2cc3c(cc2F)c(=O)c(C(=O)O)cn3CCF)CC1,86.3%
3,Cc1cc(C(=O)NCc2ccco2)no1,96.3%
4,CC(C)(C)NS(=O)(=O)c1ccc(CCC(=O)N2CCOCC2)cc1,92.2%
5,CCOC(=O)C1=C(c2ccccc2)N=C2SCC(=O)N2C1c1ccc(O)c(OC)c1 (stereo not drawn),89.6%
6,COc1ccc(-c2nnc(SCC(=O)NCc3ccco3)o2)cc1,86.9%
7,COc1ccc(-c2csc(NC(=O)C3CCCO3)n2)cc1 (stereo not drawn),81.1%
8,CCN(C(C)=O)c1nc(CSc2nnc(NC(C)C)s2)cs1,87.3%
9,COc1ccc(/C=N/NC(=O)c2ccc3c(c2)OCCO3)cc1[N+](=O)[O-],96.5%
10,O=C(CN1CCCCC1)Nc1cccc(Br)c1,95%
11,O=C(CN1CCCCCC1)Nc1cccc(Br)c1,84%
12,O=C(c1cccc(S(=O)(=O)N2CCOCC2)c1)N1CCCC1,98.5%
13,CCOC(=O)C1=CSC2=NS(=O)(=O)CCN12,98.7%
14,CC(=O)N1CCC(N(CCN2CCOCC2)C(=S)Nc2cccc(C)c2C)CC1,86.5%
15,CNc1ncc(Cc2ccccc2)s1,98.4%
16,Cc1nc(N2CCN(Cc3ccccc3)CC2)nc2c1C(=O)CC(C)C2 (stereo not drawn),82.4%
17,O=c1cc(CSc2nc(NCc3ccccc3)c3ccccc3n2)nc2ccc(Cl)cn12,83.5%
18,CCOC(=O)Nc1ccc(C)cc1C,91.4%
19,CCOC(=O)c1ccc(NC(=O)Nc2cc(C)on2)cc1,99.5%
20,CCOC(=O)C1CCCN(C(=O)c2sc3nc(C)nc(N4CCOCC4)c3c2C)C1 (stereo not drawn),86.6%
21,CCCCNC(=O)Oc1cccc(N2CCCC2=O)c1,101%
22,CCCOc1ccc(C(=O)CCC(=O)OCC(=O)N2CC(=O)Nc3ccccc32)cc1,96.4%
23,O=S1(=O)C=CC(Nc2ccccc2)C1 (stereo not drawn),85.5%
24,CC(C)N(Cc1nc(-c2ccccc2)no1)C(=O)CN(C)S(=O)(=O)c1ccccc1,82.1% [at 25 µM]

row,Structure (SMILES),viability
1,C[C@H]1COc2c(N3CCN(C)CC3)c(F)cc3c(=O)c(C(=O)O)cn1c23,99.5%
2,Cc1nc(-c2ccccc2)cc(=O)[nH]1,96.8%
3,Cc1ccc(Oc2nnc(-c3ccccc3)c3ccccc23)cc1,101%
4,COC(=O)c1cc(C#N)c(Oc2cccc(C)c2C)nc1C,88.2%
5,COc1ccc(NC(=O)ON=C2c3ccccc3-c3ccccc32)cc1,89%
6,NC(=O)c1ccccc1N=Cc1ccccn1,91.5%
7,Cc1ccc(C(=O)Nc2ccccc2C(N)=O)o1,86.6%
8,Cc1scc(C(=O)O)c1-c1c(C(=O)O)csc1C,96.9%
9,CN(CC(=O)NCc1cccc(F)c1)C(=O)c1ccco1,84.9%
10,COC(=O)c1ccc(Sc2ccccc2NS(=O)(=O)c2ccc(C)cc2)nc1,91.1%
11,COc1cc(OC)c(C(=O)Nc2ccc(S(=O)(=O)Nc3ncccn3)cc2)cc1OC,98.1%
12,N/C(=N\c1nc2ccccc2o1)NC(=O)c1ccccc1F,94.7%
13,CCCOc1ccc(/C=N/O)cc1,94.1%
14,CC(=O)NC12CC3CC(C1)CC(C(=O)OCC(=O)c1ccc4c(c1)OCCO4)(C3)C2,82.9%
15,O=C1CN(C(=O)COC(=O)CCC(=O)c2ccc3c(c2)OCCO3)c2ccccc2N1,87.7%
16,Cn1c(NCc2cccs2)nc2ccccc21,86.8%
17,O=C(CSC1CCCCC1)Nc1ccccc1Br,100%
18,CN1CCN(S(=O)(=O)c2ccc(N)cc2)CC1,101%
19,COc1cc(C=O)ccc1OCCCOc1ccccc1[N+](=O)[O-],84.3%
20,O=C(CNC(=O)c1ccco1)OCC(=O)c1ccc2c(c1)CCCC2,103%
21,CC(C)(C)C1CCC2(CC1)Nc1cccc3cccc(c13)N2,112%
22,Cc1ccc(C(=O)NCC(=O)OCC(=O)N2CCCc3ccccc32)cc1,112%
